Holding throughout (assay): DAPPL (digital affinity profiling via proximity ligation, sequencing); 10 mM Tris-HCl pH 7.5, 50 mM NaCl, 1 mM DTT, 4% glycerol, room temperature, 30 min; GST-TFs on glutathione beads, 16-mer random dsDNA library, 0.1% formaldehyde crosslink after washing; high values mean tight binding
One test concerns the target T1, FEV (Homo sapiens, UniProt Q99581 1-238).
T1 sequence: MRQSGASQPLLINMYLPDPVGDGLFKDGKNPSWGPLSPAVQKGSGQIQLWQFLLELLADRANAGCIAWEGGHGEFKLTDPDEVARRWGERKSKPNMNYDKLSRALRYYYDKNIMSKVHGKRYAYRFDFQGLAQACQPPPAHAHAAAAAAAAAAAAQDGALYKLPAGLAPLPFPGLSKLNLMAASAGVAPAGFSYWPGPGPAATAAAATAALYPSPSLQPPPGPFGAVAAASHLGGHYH
As to conditions: protein: recombinant; tags: N-terminal GST; dsDNA, one strand shown. The essentials:
(§1)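 Yeast served to express human transcription factors as GST fusions, which were then captured on glutathione beads and labelled with DNA barcodes. Pooled with a tag-only sample, they were incubated with 200 nmole of a 16-mer random double-stranded DNA library for 30 min at room temperature in Tris/NaCl/DTT/glycerol buffer, washed, crosslinked with 0.1% formaldehyde, ligated by proximity, amplified by PCR and sequenced. Dividing each hexamer's read frequency for a factor by its frequency for the tag-only sample gives the binding signal.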

The next test addresses ETV5 (Homo sapiens, UniProt P41161 1-510). As to conditions: protein: recombinant; tags: N-terminal GST; dsDNA, one strand shown. In outline:
as §1

A further test addresses HSF1 (Homo sapiens, UniProt Q00613 1-529). As to conditions: protein: recombinant; tags: N-terminal GST; chain copies: 3; dsDNA, one strand shown. In outline:
as §1

The target in the next test is T2, SPIC (Homo sapiens, UniProt Q8N5J4 1-248).
T2 sequence: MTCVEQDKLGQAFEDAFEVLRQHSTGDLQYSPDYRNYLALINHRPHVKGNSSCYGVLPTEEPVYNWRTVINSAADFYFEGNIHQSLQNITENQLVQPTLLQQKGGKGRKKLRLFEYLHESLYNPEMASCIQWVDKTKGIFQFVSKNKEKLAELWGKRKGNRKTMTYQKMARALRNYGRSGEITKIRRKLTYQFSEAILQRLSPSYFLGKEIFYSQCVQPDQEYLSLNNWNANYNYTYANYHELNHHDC
As to conditions: protein: recombinant; tags: N-terminal GST; dsDNA, one strand shown. In outline:
as §1

Another test deals with ELF4 (Homo sapiens, UniProt Q99607 1-663). As to conditions: protein: recombinant; tags: N-terminal GST; dsDNA, one strand shown. In outline: as §1
The target of another test is T3, ELK4 (Homo sapiens, UniProt P28324-2 1-405).
T3 sequence: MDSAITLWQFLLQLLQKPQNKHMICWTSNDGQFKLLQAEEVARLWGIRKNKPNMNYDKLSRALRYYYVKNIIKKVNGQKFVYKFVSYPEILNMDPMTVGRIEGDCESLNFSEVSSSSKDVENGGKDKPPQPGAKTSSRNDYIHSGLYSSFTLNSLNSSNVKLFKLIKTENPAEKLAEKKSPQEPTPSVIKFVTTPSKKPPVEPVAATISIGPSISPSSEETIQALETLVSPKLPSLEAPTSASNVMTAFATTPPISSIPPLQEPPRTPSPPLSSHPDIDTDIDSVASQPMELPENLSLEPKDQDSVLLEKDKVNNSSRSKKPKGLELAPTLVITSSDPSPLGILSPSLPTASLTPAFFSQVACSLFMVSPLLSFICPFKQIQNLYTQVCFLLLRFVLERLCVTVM
As to conditions: protein: recombinant; tags: N-terminal GST; dsDNA, one strand shown. In outline:
as §1

The target of another test is T4, ETV2 (Homo sapiens, UniProt O00321 1-342).
T4 sequence: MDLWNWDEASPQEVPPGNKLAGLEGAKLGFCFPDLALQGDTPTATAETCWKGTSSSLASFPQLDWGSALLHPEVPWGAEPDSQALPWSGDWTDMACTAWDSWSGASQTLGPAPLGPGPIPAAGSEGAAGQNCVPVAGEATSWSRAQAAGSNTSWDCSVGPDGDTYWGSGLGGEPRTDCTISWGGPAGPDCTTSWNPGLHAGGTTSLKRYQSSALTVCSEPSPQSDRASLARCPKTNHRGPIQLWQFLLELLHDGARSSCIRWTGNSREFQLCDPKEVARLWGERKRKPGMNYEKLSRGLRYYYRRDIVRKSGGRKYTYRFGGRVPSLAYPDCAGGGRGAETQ
As to conditions: protein: recombinant; tags: N-terminal GST; dsDNA, one strand shown. The essentials: as §1

A further test has as its target T5, ELF3 (Homo sapiens, UniProt P78545 1-371).
T5 sequence: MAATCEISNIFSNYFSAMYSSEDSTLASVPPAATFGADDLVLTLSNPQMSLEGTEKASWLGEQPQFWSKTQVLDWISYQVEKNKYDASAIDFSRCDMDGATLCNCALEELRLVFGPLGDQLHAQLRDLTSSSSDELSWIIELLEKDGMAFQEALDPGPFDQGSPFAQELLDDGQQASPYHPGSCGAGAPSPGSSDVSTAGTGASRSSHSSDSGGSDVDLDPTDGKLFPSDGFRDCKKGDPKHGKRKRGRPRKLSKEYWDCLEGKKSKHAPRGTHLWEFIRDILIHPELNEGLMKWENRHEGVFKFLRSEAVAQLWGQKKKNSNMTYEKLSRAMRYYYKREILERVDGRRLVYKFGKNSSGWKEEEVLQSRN
As to conditions: protein: recombinant; tags: N-terminal GST; dsDNA, one strand shown. The essentials:
as §1

A further test concerns the target CRX (Homo sapiens, UniProt O43186 1-299). As to conditions: protein: recombinant; tags: N-terminal GST; dsDNA, one strand shown. In outline: as §1
For a further test, the target named is ETV1 (Homo sapiens, UniProt P50549 1-477). As to conditions: protein: recombinant; tags: N-terminal GST; dsDNA, one strand shown. The essentials: as §1
A further test deals with T6, ERF (Homo sapiens, UniProt P50548 1-548).
T6 sequence: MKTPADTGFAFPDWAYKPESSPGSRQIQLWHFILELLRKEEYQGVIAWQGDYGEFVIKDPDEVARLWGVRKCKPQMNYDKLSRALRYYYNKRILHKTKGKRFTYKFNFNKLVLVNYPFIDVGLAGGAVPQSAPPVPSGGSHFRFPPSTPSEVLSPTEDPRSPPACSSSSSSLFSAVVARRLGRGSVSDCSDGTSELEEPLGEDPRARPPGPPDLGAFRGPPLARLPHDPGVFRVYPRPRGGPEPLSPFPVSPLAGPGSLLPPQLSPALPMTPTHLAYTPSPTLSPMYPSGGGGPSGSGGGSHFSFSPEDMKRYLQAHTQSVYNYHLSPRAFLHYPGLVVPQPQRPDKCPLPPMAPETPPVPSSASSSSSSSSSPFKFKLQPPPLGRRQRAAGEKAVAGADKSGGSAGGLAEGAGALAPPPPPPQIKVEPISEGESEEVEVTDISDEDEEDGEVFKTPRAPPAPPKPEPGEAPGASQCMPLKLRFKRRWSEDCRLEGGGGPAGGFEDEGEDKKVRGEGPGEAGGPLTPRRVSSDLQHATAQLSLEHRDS
As to conditions: protein: recombinant; tags: N-terminal GST; dsDNA, one strand shown. In outline: as §1

The target of a further test is T7, ETV3L (Homo sapiens, UniProt Q6ZN32 1-361).
T7 sequence: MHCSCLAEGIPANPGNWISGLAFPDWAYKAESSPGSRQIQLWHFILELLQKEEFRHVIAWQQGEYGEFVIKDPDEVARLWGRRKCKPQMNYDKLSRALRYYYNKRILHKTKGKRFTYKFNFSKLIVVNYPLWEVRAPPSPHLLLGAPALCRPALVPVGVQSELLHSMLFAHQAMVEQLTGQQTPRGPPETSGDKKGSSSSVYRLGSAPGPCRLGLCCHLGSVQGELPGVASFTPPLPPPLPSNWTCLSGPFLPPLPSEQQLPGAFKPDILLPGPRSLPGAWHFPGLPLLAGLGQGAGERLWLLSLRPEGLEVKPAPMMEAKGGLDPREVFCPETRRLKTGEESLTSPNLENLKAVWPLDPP
As to conditions: protein: recombinant; tags: N-terminal GST; dsDNA, one strand shown. The essentials:
as §1

The target of the next test is T8, ETS2 (Homo sapiens, UniProt P15036 1-469).
T8 sequence: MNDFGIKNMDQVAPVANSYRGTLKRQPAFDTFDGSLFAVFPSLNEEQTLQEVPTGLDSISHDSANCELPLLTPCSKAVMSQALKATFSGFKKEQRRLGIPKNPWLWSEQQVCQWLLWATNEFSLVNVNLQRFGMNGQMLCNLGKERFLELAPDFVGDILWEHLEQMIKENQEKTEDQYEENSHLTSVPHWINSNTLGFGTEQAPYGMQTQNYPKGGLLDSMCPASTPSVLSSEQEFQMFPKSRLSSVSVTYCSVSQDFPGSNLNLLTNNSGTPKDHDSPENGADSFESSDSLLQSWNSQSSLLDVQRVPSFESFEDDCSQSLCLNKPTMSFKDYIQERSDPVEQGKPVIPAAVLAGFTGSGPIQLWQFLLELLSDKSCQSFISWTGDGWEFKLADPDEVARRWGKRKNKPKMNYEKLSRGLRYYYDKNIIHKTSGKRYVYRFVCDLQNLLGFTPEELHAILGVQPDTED
As to conditions: protein: recombinant; tags: N-terminal GST; dsDNA, one strand shown. The essentials:
as §1

The target of another test is T9, SPDEF (Homo sapiens, UniProt O95238 1-335).
T9 sequence: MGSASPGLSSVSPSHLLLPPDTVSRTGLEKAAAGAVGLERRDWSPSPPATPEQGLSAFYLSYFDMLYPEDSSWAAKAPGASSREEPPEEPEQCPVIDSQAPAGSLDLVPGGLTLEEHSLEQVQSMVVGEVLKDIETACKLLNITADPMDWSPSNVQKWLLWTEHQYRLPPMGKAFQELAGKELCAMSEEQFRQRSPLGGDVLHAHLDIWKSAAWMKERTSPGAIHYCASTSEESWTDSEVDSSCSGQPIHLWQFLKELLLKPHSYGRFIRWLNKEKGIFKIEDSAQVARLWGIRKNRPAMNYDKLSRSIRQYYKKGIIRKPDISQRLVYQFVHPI
As to conditions: protein: recombinant; tags: N-terminal GST; dsDNA, one strand shown. The essentials: as §1

The next test concerns the target T10, ETV7 (Homo sapiens, UniProt Q9Y603 1-341).
T10 sequence: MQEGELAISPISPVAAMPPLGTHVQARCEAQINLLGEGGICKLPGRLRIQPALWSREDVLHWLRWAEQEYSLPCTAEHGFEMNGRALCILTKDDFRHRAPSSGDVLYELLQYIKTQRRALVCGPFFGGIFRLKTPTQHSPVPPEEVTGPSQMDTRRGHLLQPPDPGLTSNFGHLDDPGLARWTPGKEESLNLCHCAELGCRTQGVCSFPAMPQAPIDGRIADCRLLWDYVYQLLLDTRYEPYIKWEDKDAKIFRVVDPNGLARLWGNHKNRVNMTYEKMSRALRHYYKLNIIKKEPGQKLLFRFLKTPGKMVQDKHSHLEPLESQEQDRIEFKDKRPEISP
As to conditions: protein: recombinant; tags: N-terminal GST; dsDNA, one strand shown. In outline: as §1

Another test concerns the target T11, ELF5 (Homo sapiens, UniProt Q9UKW6-2 1-255).
T11 sequence: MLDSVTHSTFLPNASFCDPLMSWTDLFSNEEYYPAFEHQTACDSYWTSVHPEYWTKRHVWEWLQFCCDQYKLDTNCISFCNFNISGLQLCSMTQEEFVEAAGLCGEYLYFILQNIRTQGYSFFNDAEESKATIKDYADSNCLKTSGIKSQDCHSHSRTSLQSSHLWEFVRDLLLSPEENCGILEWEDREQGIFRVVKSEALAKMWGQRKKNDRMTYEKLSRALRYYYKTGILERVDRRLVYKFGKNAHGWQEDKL
As to conditions: protein: recombinant; tags: N-terminal GST; dsDNA, one strand shown. The essentials: as §1

Another test has as its target T12, ETV3 (Homo sapiens, UniProt P41162-2 1-143).
T12 sequence: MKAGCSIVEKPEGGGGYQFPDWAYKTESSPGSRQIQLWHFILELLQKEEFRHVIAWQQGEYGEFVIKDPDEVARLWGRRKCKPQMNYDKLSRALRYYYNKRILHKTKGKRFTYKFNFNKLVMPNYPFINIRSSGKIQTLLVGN
As to conditions: protein: recombinant; tags: N-terminal GST; dsDNA, one strand shown. The essentials:
as §1

For the next test, the target named is ETV6 (Homo sapiens, UniProt P41212 1-452). As to conditions: protein: recombinant; tags: N-terminal GST; dsDNA, one strand shown. The essentials: as §1
ETV6, sequence (P41212 whole entry): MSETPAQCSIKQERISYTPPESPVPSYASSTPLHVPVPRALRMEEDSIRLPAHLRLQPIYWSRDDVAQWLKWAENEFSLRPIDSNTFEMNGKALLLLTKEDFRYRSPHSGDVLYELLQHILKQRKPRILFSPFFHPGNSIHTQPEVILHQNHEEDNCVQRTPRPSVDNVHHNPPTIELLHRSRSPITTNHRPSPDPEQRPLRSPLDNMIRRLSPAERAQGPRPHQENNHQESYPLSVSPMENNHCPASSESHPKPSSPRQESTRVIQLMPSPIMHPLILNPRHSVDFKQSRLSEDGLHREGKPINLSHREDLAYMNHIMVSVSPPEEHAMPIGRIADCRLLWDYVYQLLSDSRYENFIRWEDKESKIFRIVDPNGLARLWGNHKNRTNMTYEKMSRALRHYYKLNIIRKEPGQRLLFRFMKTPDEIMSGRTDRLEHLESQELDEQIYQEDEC

ETV1, sequence (P50549 whole entry): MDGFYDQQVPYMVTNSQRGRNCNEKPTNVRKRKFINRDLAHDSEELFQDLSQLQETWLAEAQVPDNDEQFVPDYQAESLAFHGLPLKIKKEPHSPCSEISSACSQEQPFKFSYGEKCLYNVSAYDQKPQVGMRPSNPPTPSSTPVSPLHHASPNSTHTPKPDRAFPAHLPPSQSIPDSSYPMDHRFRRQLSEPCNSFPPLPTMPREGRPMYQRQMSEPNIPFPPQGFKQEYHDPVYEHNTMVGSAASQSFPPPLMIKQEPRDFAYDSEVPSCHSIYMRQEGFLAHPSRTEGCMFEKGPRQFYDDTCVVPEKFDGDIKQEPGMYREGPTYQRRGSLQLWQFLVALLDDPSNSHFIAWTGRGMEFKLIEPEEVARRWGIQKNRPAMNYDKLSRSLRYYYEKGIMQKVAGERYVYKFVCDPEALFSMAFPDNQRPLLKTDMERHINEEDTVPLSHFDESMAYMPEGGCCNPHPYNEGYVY
ETV5, sequence (P41161 whole entry): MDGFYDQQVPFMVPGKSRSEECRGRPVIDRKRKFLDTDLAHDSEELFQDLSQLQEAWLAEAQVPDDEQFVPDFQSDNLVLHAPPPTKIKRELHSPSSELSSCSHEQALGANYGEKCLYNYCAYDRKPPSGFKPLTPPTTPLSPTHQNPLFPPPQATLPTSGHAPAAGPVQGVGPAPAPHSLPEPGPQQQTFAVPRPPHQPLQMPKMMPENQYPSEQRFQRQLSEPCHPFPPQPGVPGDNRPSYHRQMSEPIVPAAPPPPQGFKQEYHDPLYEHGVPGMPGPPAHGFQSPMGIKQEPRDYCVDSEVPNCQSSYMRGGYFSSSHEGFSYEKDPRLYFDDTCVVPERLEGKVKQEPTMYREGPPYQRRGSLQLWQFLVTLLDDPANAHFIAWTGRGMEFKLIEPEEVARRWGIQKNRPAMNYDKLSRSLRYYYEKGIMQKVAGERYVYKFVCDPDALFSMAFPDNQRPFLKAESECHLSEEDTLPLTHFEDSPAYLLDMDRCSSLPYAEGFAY
ELF4, sequence (Q99607 whole entry): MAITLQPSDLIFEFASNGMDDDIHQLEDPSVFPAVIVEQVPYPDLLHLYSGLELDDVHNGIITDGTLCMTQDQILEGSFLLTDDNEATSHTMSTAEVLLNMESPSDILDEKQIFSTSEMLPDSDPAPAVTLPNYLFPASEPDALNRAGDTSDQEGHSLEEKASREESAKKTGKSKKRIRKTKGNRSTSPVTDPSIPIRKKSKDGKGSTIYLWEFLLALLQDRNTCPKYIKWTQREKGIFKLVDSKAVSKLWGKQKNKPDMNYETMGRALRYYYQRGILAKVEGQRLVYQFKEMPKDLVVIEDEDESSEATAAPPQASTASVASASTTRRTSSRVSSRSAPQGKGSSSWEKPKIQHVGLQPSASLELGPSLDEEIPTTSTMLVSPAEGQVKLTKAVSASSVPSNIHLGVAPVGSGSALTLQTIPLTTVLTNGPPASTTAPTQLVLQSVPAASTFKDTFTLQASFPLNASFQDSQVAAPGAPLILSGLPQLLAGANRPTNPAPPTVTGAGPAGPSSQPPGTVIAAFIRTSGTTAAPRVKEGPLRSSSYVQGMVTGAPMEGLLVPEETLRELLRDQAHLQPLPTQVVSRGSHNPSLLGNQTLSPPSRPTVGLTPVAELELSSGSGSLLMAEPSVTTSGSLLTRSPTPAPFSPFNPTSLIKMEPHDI
HSF1, sequence (Q00613 whole entry): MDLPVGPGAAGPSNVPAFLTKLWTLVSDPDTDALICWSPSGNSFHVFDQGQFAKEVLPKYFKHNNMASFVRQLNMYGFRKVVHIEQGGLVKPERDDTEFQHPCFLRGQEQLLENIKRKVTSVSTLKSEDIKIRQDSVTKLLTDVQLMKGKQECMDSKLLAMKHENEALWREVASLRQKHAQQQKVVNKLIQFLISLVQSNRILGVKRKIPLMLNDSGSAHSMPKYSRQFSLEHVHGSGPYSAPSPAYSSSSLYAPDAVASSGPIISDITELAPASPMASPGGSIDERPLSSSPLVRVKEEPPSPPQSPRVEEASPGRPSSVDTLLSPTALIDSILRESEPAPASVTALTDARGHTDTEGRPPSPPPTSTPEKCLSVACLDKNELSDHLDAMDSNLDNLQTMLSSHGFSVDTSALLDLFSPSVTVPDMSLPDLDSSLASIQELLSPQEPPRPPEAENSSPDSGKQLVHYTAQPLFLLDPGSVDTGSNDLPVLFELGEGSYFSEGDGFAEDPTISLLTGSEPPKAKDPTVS
CRX, sequence (O43186 whole entry): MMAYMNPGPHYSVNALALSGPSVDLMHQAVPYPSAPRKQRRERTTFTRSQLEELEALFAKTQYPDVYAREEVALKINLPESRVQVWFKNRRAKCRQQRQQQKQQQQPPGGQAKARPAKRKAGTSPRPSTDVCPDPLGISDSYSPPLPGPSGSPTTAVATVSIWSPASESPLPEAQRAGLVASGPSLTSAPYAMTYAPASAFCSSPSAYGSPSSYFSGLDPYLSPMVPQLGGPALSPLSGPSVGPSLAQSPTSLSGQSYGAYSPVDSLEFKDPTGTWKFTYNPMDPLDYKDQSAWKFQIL

For CTCCCC, the binding signal with FEV is 1.4 fold enrichment (6-mer frequency, TF over GST control); in the test with ETV5, 1.39 fold enrichment (6-mer frequency, TF over GST control); with HSF1, 1.14 fold enrichment (6-mer frequency, TF over GST control); in the test with SPIC, 1.28 fold enrichment (6-mer frequency, TF over GST control); with ELF4, 1.42 fold enrichment (6-mer frequency, TF over GST control); with ELK4 it was 1.38 fold enrichment (6-mer frequency, TF over GST control). For the same sequence, the binding signal with ETV2 was 1.63 fold enrichment (6-mer frequency, TF over GST control); with ELF3, 1.25 fold enrichment (6-mer frequency, TF over GST control); with CRX, 1.19 fold enrichment (6-mer frequency, TF over GST control); in the test with ETV1, 1.46 fold enrichment (6-mer frequency, TF over GST control); in the test with ERF it was 1.51 fold enrichment (6-mer frequency, TF over GST control); in the test with ETV3L it was 1.29 fold enrichment (6-mer frequency, TF over GST control). The binding signal is 1.33 fold enrichment (6-mer frequency, TF over GST control) in the test with ETS2; 1.28 fold enrichment (6-mer frequency, TF over GST control) with SPDEF; 1.37 fold enrichment (6-mer frequency, TF over GST control) with ETV7; 1.33 fold enrichment (6-mer frequency, TF over GST control) with ELF5; 1.38 fold enrichment (6-mer frequency, TF over GST control) with ETV3; 1.36 fold enrichment (6-mer frequency, TF over GST control) in the test with ETV6.

The values above are taken from PMC7862700, “An all-to-all approach to the identification of sequence-specific readers for epigenetic DNA modifications on cytosine”.
